Screens: PubChem, The Scripps Research Institute Molecular Screening Center
Sampled rows, rich in hits. Any-hit rate of the full collection: about 4.8%.
hcDAF-12 act: H. contortus DAF-12 activation, primary screen; 1.4% of 370,000 active; HEK293 hcDAF-12 lit1-tk-luc reporter, luminescence; 0% DMSO, 100% Δ7-dafachronic acid; AID 652067; activation, % at 6.8 µM;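 active = activation above the mean of all tested compounds plus 3 SD, cut at about 5.5% in these data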;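 also: 100% = response to 3 µM Δ7-dafachronic acid high control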
SMARCA2 activ: increases SMARCA2 function in MMTV reporter cells; MG213 cells, MMTV-luciferase reporter, dexamethasone, overnight; activation, % at 9.1 µM; 1% of 370,000 active; in the data active = activation above about 7.8%;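 also: 0% = vehicle wells and 100% = reference activator wells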
DAX1 inh-1: DAX1 (NR0B1) inhibition, primary screen. HEK293T StAR-luciferase reporter, SF-1/DAX-1 repression relief. inhibition, % at 6.8 µM. 1.1% of 370,000 active. AID 652010;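 active = inhibition above the mean over all tested compounds plus 3 SD, cut at about 3.6% in these data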;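 also: 0% = DAX-1 cells with DMSO and 100% = cells lacking DAX-1 with DMSO; higher inhibition means more luminescence from relief of DAX-1 repression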
ssDAF-12 act: activates DAF-12 receptor from parasite S. stercoralis. 1% of 370,000 active. HEK293 ssDAF-12/GRIP1 lit1-tk-luc reporter, luminescence; % of 3 µM dafachronic acid response. activation, % at 6.8 µM;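 active = activation above the mean over all tested compounds plus 3 SD, cut at about 0.9% in these data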;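 also: 0% = DMSO-only wells and 100% = 3 µM delta7-dafachronic acid wells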
DAX1 inh-2: NR0B1 (DAX1) inhibition. P51843. HEK293 Gal4-DAX1 luciferase reporter, luminescence. inhibition, % at 6.75 µM. 0.99% of 340,000 active. AID 504766;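 active = inhibition above the mean over all tested compounds plus 3 SD, cut at about 4.2% in these data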;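 also: 0% = DAX1-transfected cells with DMSO and 100% = empty-vector control cells with DMSO; inhibition shows as a rise in luminescence from relieved DAX1 repression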
Target sequence (P51843 207-470 limits assumed): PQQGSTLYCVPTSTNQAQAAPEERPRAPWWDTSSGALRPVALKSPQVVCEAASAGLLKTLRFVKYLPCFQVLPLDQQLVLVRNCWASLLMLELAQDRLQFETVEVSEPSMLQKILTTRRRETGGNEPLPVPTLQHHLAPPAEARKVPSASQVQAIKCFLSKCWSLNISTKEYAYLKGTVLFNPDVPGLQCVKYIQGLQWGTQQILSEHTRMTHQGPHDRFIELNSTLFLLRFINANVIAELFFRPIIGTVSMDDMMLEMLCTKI
hgDAF-12 ag: activates the H. glycines DAF-12 receptor ligand-binding domain | HEK293 GAL4-hgDAF12 UAS-luciferase reporter, agonist luminescence; normalized to butyrate control | activation, % at 6.8 µM | 1.8% of 370,000 active;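 active = activation above a cutoff set at the mean of all screened compounds plus 3 SD, cut at about 10% in these data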;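 also: 0% = DMSO wells and 100% = sodium butyrate wells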
SMARCA2 act conf: SMARCA2 activation, confirmation screen | shares compounds with SMARCA2 activ | MG213 cells, MMTV-luciferase with dexamethasone, luminescence, overnight; MG213 cells expressing E1A, Rb sequestered; DMSO wells 0%, reference activator 100% | AID 652260 | activation, % at 9.1 µM | 30% of 3,500 active;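 active = activation above its plate's cutoff, the mean activation of tested wells plus 3 SD, cut at about 7.9% in these data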
GAL4-VP16 Luc: activates GAL4-VP16 luciferase, flagging SMARCA2 activator hits | HEK293 GAL4-VP16 pG5luc reporter, luciferase luminescence; scaled: DMSO wells 0%, SAHA wells 100% | activation, % at 9.1 µM | shares compounds with SMARCA2 activ | AID 686939 | 41% of 3,500 active;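 active = activation above the solvent-only control well mean plus 3 SD, averaged across control plates, cut at about 5.2% in these data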
LXRb hcDAF ctr: activates human LXR-beta, counter-screen for hcDAF-12 agonists | shares compounds with hcDAF-12 act | HEK293 Gal4-LXR tk-luc reporter, luminescence, 24 h; normalized: DMSO 0%, positive control 100% | activation, % at 6.8 µM | 3,400 tested, under 10 active;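 active = mean percent activation of the reporter above a cutoff set as the average over tested compounds plus their standard deviation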
hcDAF12 ag: hcDAF-12 agonism, confirmation assay; shares compounds with hcDAF-12 act; HEK293 hcDAF-12 lit1-tk-luc reporter, luminescence; % of Δ7-dafachronic acid response; activation, % at 6.8 µM; 61% of 3,400 active;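 active = mean activation across triplicate tests above the threshold derived from the earlier primary screen, cut at about 5.5% in these data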;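 also: 0% = DMSO only wells and 100% = 3 µM Δ7-dafachronic acid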
hgDAF12 ag: hgDAF-12 agonism, confirmation assay | HEK293 GAL4-hgDAF12 luciferase reporter, agonist mode; percent of butyrate response | shares compounds with hgDAF-12 ag | activation, % at 6.8 µM | 80% of 3,300 active;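 active = mean activation over triplicate wells above the hit cutoff derived from the earlier primary screen, cut at about 11% in these data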;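 also: 0% = DMSO low control and 100% = 2 mM sodium butyrate high control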
LXRb DAF12 ctr: LXR-beta agonism as DAF-12 counter-screen; shares compounds with hgDAF-12 ag; HEK293 Gal4-LXR luciferase reporter, 24 h; activation, % at 6.8 µM; 3,300 tested, under 10 active; AID 743051;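 active = mean activation of the triplicate above a set limit carried over from the primary screen, none filed active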
An asterisk follows results filed as active; . = not tested or not shown.

SMILES	hcDAF-12 act	SMARCA2 activ	DAX1 inh-1	ssDAF-12 act	DAX1 inh-2	hgDAF-12 ag	SMARCA2 act conf	GAL4-VP16 Luc	hgDAF12 ag	LXRb DAF12 ctr	others
Cc1cc(C(=O)CSc2ncccn2)c(C)n1Cc1ccco1	6	9.9*	4	0.9*	1	17*	9.9*	8.5*	18*	1
CSc1ccccc1C(=O)Nc1ccc(C)c(C)c1	1	2	2	0	0	7	.	.	.	.
COc1ccc(C2N=C(c3ccccc3)NO2)cc1OC (configuration not stated)	6.1*	8.6*	2	1	5.9*	14*	14*	9.6*	12*	1
CCC[C@@H](/C=C/C(=O)OC(C)(C)C)Sc1ccc(N)cc1	-1	-1	0	0	.	7	.	.	.	.
CCN(CC)CCCNC(=O)Cc1c(C(=O)O)n(C)c2ccccc12	1	-4	-1	-1	1	0	.	.	.	.
Cc1ccc(C)c(NC(=S)c2ccc3ccccc3n2)c1	22*	8.5*	2	2.0*	2	17*	7	10*	17*	1	LXRb hcDAF ctr=1;hcDAF12 ag=15*
CC(C)(C)OC(=O)N/N=C/c1ccc(Br)cc1	3	8.2*	4.2*	-1	4	21*	8.3*	10*	16*	1
CCCCNC(=O)O[C@H]1CC[C@@]23CCCN2C(=O)CCC[C@H]3[C@H]1C	-1	.	.	-1	.	-3	.	.	.	.
CCOC(=O)c1cccc(NC(=O)CN(C)S(=O)(=O)c2ccc(Cl)s2)c1	-1	-4	-2	-2	.	0	.	.	.	.
CCOc1ccc(OCCN2C(=O)c3ccccc3C2=O)cc1	-2	-2	0	-1	1	-2	.	.	.	.
C[C@H]1COc2cccc(N3CCCC3)c2S(=O)(=O)N1	-1	-4	1	-1	.	-1	.	.	.	.
COc1ccc(N(CC(=O)NCCc2ccccc2)C(=O)CCC(=O)Nc2ccccn2)cc1	1	1	0	-1	-1	1	.	.	.	.
Cn1c(N)c(C(=O)CCc2ccccc2)c(=O)n(C)c1=O	10*	8.1*	4.5*	1	.	21*	17*	5.8*	10	1	LXRb hcDAF ctr=1;hcDAF12 ag=6.8*
Cc1ccsc1/C=N/Nc1nc2ccccc2[nH]1	9.9*	12*	3.7*	-1	0	14*	13*	15*	14*	1	LXRb hcDAF ctr=1;hcDAF12 ag=5
COC(=O)[C@]12C[C@H](CC(=O)N3CCOCC3)C(=O)N(Cc3ccco3)C1=C[C@H](C1CCCC1)O[C@@H]2C	-2	-2	0	-1	.	-2	.	.	.	.
COc1cccc(CNc2nc3ccccc3n2C)c1O	5	9.5*	2	1.8*	4	15*	11*	9.6*	19*	1
COc1ccc(-c2ccc(C(=O)C3CC3)cc2)cc1	3	10*	2	0	2	15*	8.2*	15*	20*	1
CCc1nnc(NC(=O)c2sc3nc4c(cc3c2N)CCCCCC4)s1	3	-2	2	-1	3	2	.	.	.	.
Clc1cccc(/C=N/Nc2ncnc3ccccc23)c1	11*	10.0*	3	1.8*	4	13*	14*	15*	18*	1	LXRb hcDAF ctr=1;hcDAF12 ag=7.1*
Cn1cnnc1SCC(=O)Nc1ccc2nc(SCc3ccccc3F)sc2c1	1	9.9*	1	-1	2	13*	3	9.0*	13*	0
CCOc1ccc(OCc2cccc(C(=O)Nc3ccc(CN4CCCCC4)cc3)c2)cc1	4	12*	1	0	-3	18*	14*	10*	19*	1
CC(Sc1nnc(NC2CC2)s1)C(=O)Nc1ccc(N2CCOCC2)cc1 (configuration not stated)	0	-2	1	-1	-1	1	.	.	.	.
C[C@H]1COc2cc(Br)ccc2S(=O)(=O)N1Cc1cn(Cc2ccc(F)cc2)nn1	0	0	0	-1	.	1	.	.	.	.
Brc1ccc(CSc2nnc(SCc3ccccc3)s2)cc1	-2	-4	1	-1	.	-2	.	.	.	.
c1ccc(C2=Nc3ccccc3NC(c3ccccc3)C2)cc1 (configuration not stated)	1	9.7*	3	0	3	14*	3	7.0*	15*	0
SMILES	hcDAF-12 act	SMARCA2 activ	DAX1 inh-1	ssDAF-12 act	DAX1 inh-2	hgDAF-12 ag	SMARCA2 act conf	GAL4-VP16 Luc	hgDAF12 ag	LXRb DAF12 ctr	others
COc1cc(/C=N/O)ccc1OCc1ccc(Cl)cc1	7.9*	17*	4.0*	1	.	19*	12*	8.7*	15*	1	LXRb hcDAF ctr=1;hcDAF12 ag=5.7*
CC1CCCCN1CCCNC(=O)c1ccc2nc(N3CCCCC3)sc2c1 (configuration not stated)	3	17*	4.0*	1.4*	1	14*	9.4*	9.8*	12*	0
c1ccc(CNn2nnc3ccccc32)cc1	-1	12*	2	-1	.	14*	10.0*	11*	11*	0
O=C(Nc1ccc2c(c1)OCO2)N1CCN(Cc2ccco2)CC1	4	11*	3	1	0	20*	0	12*	14*	1
COC(=O)c1cc(-c2ccccc2)c(=O)n2c1CCC2	-1	-1	0	-1	.	1	.	.	.	.
COc1cccc(-c2cc(C(=O)N3CCc4ccccc4C3)no2)c1	1	-3	0	-1	1	3	.	.	.	.
